Experimental data as given in PubChem BioAssay AID602400 (Sanford-Burnham Center for Chemical Genomics, 2012).
Values without a mark were called inactive. How the calls were made is not given here.

Assay: off-target activity on Bfl-1 – biochemical, set 4, counter-screen for UBC13 polyubiquitination inhibitor project, SAR follow-up (AID 602400)
Conditions: Bfl-1 counterscreen for UBC13 inhibitors

Compound	IC50 [µM]
Cc1cc(C)cc(NC(=O)C2CCCN(c3ncnc4c3nc3n4CCCCC3)C2)c1 (stereo not drawn)	> 100
O=C(C1CCN(c2ncnc3c2nc2n3CCCCC2)CC1)N1CCN(c2ccccn2)CC1	> 100
O=C(NCC1CCN(Cc2cccc(Cl)c2)CC1)[C@@H]1CCCN(c2ncnc3c2nc2n3CCCCC2)C1	> 100
COc1cc(Cl)c(C)cc1NC(=O)C1CCN(c2ncnc3c2nc2n3CCCCC2)CC1	> 100
Cc1cccc(NC(=O)C2CCCN(c3ncnc4c3nc3n4CCCC3)C2)c1 (stereo not drawn)	> 100
O=C(NCc1ccc(Cl)c(Cl)c1)C1CCN(c2ncnc3c2nc2n3CCCCC2)CC1	> 100
O=C(C1CCN(c2ncnc3c2nc2n3CCCCC2)CC1)N1CCN(c2ncccn2)CC1	> 100
Cc1ccc(NC(=O)C2CCN(c3ncnc4c3nc3n4CCCCC3)CC2)cc1F	> 100
Cc1ccc(NC(=O)C2CCCN(c3ncnc4c3nc3n4CCCCC3)C2)cc1Br (stereo not drawn)	> 100
O=C(NCC1CCN(Cc2ccc(Cl)c(Cl)c2)CC1)C1CCCN(c2ncnc3c2nc2n3CCCCC2)C1 (stereo not drawn)	> 100
CC1CCCC(C)N1CCCNC(=O)C1CCCN(c2ncnc3c2nc2n3CCCCC2)C1 (stereo not drawn)	> 100
O=C(Nc1ccc(CN2CCCCC2)cc1)C1CCN(c2ncnc3c2nc2n3CCCCC2)CC1	> 100
O=C(NCc1ccc(Cl)c(Cl)c1)C1CCCN(c2ncnc3c2nc2n3CCCCC2)C1 (stereo not drawn)	> 100
